Test [1] in a line: Caspase-3/7 induction in HepG2 cells by small molecules, qHTS assay (AID 1346978). Note: nearly all actives have a fitted effect of over 15% in size. Note: potency is the fitted concentration of half-maximal effect. Put shortly: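 Caspase-3/7 induction was measured by Caspase-Glo 3/7 luminescence (30 min, room temperature) after a 17 hr compound exposure of wild-type HepG2 cells seeded at 2,000 per well and pre-incubated 5 hr.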
Test [2] in a line: Caspase-3/7 induction in CHO-K1 cells by small molecules, qHTS cell viability counter screen (AID 1346979). Note: nearly all actives have a fitted effect of over 35% in size. Note: potency is the fitted concentration of half-maximal effect. An outline of the steps: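 To flag cytotoxic compounds, treated CHO-K1 wild-type cells were given CellTiter-Fluor at 16hr and read fluorescently after 1hr at 37C; the caspase-3/7 luminescence was measured in these same wells.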
A general note: Quantitative high-throughput screening tests each substance at several concentrations.

The nature of test [3]: Caspase-3/7 induction in CHO-K1 cells by small molecules, qHTS assay (AID 1346980). Note: nearly all actives have a fitted effect of over 15% in size. An outline of the steps: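 Luminescent Caspase-Glo 3/7 read (30min, room temperature) quantified apoptosis induction. Cells were wild-type CHO-K1, treated with compound for 17hr at 37 C and 5% CO2.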
A short description of test [4]: Caspase-3/7 induction in HepG2 cells by small molecules, qHTS cell viability counter screen (AID 1346981). Note: nearly all actives have a fitted effect of over 30% in size. Note: potency is the fitted concentration of half-maximal effect. An outline of the steps:
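CellTiter-Fluor fluorescence measured viability in the same wells used for Caspase-Glo 3/7. HepG2 (wild type) at 2,000 cells/well were pre-incubated 5 hr, dosed, and given reagent at 16 hr, with 1 hr further at 37C.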

For test [5], the target named is Nuclear receptor subfamily 1 group I member 2 (Homo sapiens) (UniProt O75469). The experiment in a line: Human pregnane X receptor (PXR) small molecule agonists, qHTS assay (AID 1346982). Note: nearly all actives have a fitted effect of over 35% in size. Note: potency is the fitted concentration of half-maximal effect. Put shortly:
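Agonist mode: luminescence from ONE-Glo after 24 h compound exposure at 37C in HepG2 cells carrying hPXR-responsive CYP3A4 luciferase, plated in charcoal-stripped serum medium 5 h beforehand.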

For test [6], the target named is Nuclear receptor subfamily 1 group I member 2 (Rattus norvegicus) (UniProt Q9R1A7). The experiment in a line: Rat pregnane X receptor (rPXR) activation by small molecules, qHTS assay (AID 1346983). Note: nearly all actives have a fitted effect of over 20% in size. The settings on record: rPXR luciferase reporter cells, One-Glo luminescence, 24 h; max activation: stronger effect = higher value. Put shortly:
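Luminescent readout (One-Glo luciferase, 30 min room temperature) followed 24 hr compound treatment at 37 C of rPXR cells plated 2,000 per well and preincubated 5hr; qHTS format with compounds delivered in DMSO.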

Test [7] has as its target Nuclear receptor subfamily 1 group I member 2 (Homo sapiens) (UniProt O75469). The experiment in a line: CYP3A4 induction through human pregnane X receptor (PXR) by small molecules, qHTS assay (AID 1346984). Note: nearly all actives have a fitted effect of over 40% in size. Note: potency is the fitted concentration of half-maximal effect. Put shortly: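 Read-out is luminescence after One-Glo addition, following a 3 hr, 37C incubation with Luciferin-IPA CYP3A4 substrate (3uM final). Before that, compounds were on DPX-2 cells (HepG2 co-transfected with PXR element plus CYP3A4-promoter luciferase) for 24 hr at 37C.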

For test [8] the target is unchanged. The experiment in a line: Human pregnane X receptor (PXR) activation by small molecules, qHTS assay (AID 1346985). Note: nearly all actives have a fitted effect of over 40% in size. Put shortly: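 DPX-2 cells (HepG2 co-transfected with a PXR response element and a CYP3A4-promoter luciferase construct) were seeded at 2,000 per well, rested 5 hr at 37C, then exposed to DMSO-dissolved compounds for 24 hr. Activation was read as luciferase luminescence.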

The target in test [9] is Cytochrome P450 2D6 (Homo sapiens) (UniProt P10635). The experiment in a line: Cytochrome P450 Family 2 Subfamily D Member 6 (CYP2D6) small molecule antagonists: luciferase reporter qHTS assay (AID 1671196). Note: nearly all actives have a fitted effect of over 50% in size. Note: potency is the fitted concentration of half-maximal effect. Put shortly:
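CYP2D6 activity was followed as luminescence from its luciferin product after a 1 h NADPH-driven reaction at room temperature. Enzyme-substrate mix and compound were pre-incubated for 10 min, and the signal was read 20 min after adding detection reagent.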
(In a reporter assay the amount or activity of a reporter protein is the signal.)

Test [10] addresses Cytochrome P450 2C19 (Homo sapiens) (UniProt P33261). The experiment in a line: Cytochrome P450 Family 2 Subfamily C Member 19 (CYP2C19) small molecule antagonists: luciferase reporter qHTS assay (AID 1671197). Note: nearly all actives have a fitted effect of over 65% in size. Note: potency is the fitted concentration of half-maximal effect. An outline of the steps:
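Light output is proportional to CYP2C19 activity: proluciferin substrate is converted to luciferin, then detected by a luciferin detection reagent that also stops the 1 h, 37C NADPH-driven reaction. Ketoconazole serves as positive control.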

Several values for one entry are separate records, joined by “and”; a condition that tells them apart may be missing. Identical values can stand only once. Inconclusive results are not listed. The source holds several records for some structures; these can differ, active in one and inactive in another. Activity calls are given as the source filed them. Calls come from the whole dose curve; as a rule, active = well fitted curve in the direction sought with a large enough effect in the repeat runs; inconclusive = weak or mixed curves; inactive = no such curve, though single readings can be large; an effect the other way counts as inactive or inconclusive.
% is set by controls: 0 for no effect and ±100 for the full control effect.

Sequence of Cytochrome P450 2C19 (Homo sapiens) (P33261 whole entry, looked up): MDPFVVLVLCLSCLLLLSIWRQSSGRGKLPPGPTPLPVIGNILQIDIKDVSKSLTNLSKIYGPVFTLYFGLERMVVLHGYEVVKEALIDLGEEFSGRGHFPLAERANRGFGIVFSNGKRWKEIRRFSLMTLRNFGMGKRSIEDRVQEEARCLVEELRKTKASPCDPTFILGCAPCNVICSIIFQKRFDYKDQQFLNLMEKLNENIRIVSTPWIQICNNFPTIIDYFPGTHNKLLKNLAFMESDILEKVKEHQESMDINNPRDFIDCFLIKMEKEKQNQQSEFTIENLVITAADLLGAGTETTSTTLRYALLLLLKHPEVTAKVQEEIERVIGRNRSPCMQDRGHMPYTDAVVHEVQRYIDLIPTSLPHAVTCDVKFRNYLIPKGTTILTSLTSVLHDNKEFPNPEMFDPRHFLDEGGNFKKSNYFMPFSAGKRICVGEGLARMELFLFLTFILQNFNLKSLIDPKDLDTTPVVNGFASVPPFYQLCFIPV
Sequence of Nuclear receptor subfamily 1 group I member 2 (Homo sapiens) (O75469 whole entry, looked up): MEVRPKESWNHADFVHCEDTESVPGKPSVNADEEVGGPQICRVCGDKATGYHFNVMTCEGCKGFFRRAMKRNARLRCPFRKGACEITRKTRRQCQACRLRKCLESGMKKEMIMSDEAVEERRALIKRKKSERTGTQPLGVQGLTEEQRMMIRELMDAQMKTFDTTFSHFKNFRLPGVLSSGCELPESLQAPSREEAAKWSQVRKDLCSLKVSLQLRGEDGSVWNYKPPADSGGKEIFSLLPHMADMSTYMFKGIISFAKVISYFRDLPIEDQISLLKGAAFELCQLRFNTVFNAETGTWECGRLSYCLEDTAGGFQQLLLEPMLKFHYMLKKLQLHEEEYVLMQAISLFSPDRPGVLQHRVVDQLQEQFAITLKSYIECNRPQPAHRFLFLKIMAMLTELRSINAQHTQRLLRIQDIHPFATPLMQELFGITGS
Sequence of Nuclear receptor subfamily 1 group I member 2 (Rattus norvegicus) (Q9R1A7 whole entry, looked up): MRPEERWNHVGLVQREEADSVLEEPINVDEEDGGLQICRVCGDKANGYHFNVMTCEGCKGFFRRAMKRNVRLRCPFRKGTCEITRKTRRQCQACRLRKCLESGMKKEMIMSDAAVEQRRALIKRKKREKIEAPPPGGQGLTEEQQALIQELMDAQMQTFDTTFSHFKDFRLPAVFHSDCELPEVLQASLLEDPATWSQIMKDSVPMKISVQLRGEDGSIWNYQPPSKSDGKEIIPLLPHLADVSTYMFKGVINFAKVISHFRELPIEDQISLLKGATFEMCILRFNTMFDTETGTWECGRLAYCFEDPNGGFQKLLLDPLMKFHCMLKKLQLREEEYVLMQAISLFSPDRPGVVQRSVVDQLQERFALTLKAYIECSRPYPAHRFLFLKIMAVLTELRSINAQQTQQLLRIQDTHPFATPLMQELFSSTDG
Sequence of Cytochrome P450 2D6 (Homo sapiens) (P10635 whole entry, looked up): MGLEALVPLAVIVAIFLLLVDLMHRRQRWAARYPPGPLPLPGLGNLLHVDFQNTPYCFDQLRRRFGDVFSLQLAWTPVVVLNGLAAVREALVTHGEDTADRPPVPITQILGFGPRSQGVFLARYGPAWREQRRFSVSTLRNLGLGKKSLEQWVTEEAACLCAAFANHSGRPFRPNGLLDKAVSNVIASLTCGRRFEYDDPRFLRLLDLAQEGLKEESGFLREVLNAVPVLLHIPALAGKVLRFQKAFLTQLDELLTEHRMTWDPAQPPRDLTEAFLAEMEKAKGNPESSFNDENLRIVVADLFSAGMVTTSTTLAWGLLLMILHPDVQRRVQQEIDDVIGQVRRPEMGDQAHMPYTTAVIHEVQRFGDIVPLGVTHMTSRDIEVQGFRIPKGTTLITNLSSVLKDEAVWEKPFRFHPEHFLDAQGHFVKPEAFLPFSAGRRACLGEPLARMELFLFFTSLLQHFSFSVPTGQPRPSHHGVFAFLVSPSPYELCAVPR

Consider `O=C1NC(=O)C(c2ccccc2)(c2ccccc2)N1`, for which the Potency result in [1], in test [2], in test [3] and in [4] was “inactive” throughout.

Take `CN(C)C(=O)Nc1ccc(Cl)c(Cl)c1`: the Potency entry in test [1], in test [2], in test [3], in test [4] and in test [7] was “inactive” in each case. Also, the Potency is 60.9 µM (active) and 48.6 µM (active) and inactive in test [5]; 31.6 µM (active) and inactive in [9]; 39.8 µM (active) and 71 µM (active) and inactive in test [10]. Besides, the max activation in [6] is -0.866% (inactive). The compound was classed as inactive in test [8].

Turning to `CN(C)CCOC(c1ccccc1)c1ccccc1`, the Potency result in [1], in test [2], in [3] and in test [4] was “inactive” throughout. The Potency in test [5] was 54.8 µM (active) and inactive.

As to `CCCC[P+](CCCC)(CCCC)CCCC`, the Potency entry in [1], in test [2] and in test [3] was “inactive” throughout.

On to `CCCCNC(=O)NS(=O)(=O)c1ccc(C)cc1`, for which the Potency entry in test [1], in [2] and in [3] was “inactive” throughout.

For the compound `CN(N=O)C(=O)N[C@@H]1[C@@H](O)[C@H](O)[C@@H](CO)O[C@@H]1O`, the Potency entry in [1], in test [2], in [3], in test [4], in test [5] and in [7] was “inactive” in each case. Also, the Potency entry in [9] and in test [10] was “inactive” each time. Moreover, the max activation in test [6] is -0.687% (inactive). Besides, the outcome in test [8] was inactive.

For `CCN(CC)C(=O)c1cccc(C)c1`, the Potency entry in [1], in test [2], in test [3], in test [4], in test [5] and in [9] was “inactive” in each case. Besides, the max activation in test [6] was -4.83% (inactive). The compound was called inactive in [8]. The Potency entry in test [10] was “inactive and 71 µM (active)”.

`CN1CCc2cccc3c2[C@H]1Cc1ccc(O)c(O)c1-3`: the Potency result in [1], in test [3], in test [5] and in test [10] was “inactive” in each case. In addition, the Potency in test [2] is 55 µM (active) and 22.8 µM (active) and 23.7 µM (active); in [4], 61.8 µM (active) and 25.6 µM (active); in test [7], 6.31 µM (active); in test [9], 45.3 µM (active) and 11.8 µM (active) and 38.9 µM (active). In addition, the max activation in test [6] was 9.82% (inactive). For the same compound, the result in [8] was inactive.

With `Nc1ccc(S(N)(=O)=O)cc1`, the Potency result in test [1] and in test [3] was “inactive” in each case. In test [2], the Potency is 48.8 µM (active) and inactive.

On to `CCCCC1(COC(=O)CCC(=O)O)C(=O)N(c2ccccc2)N(c2ccccc2)C1=O`, for which the Potency entry in test [1], in test [2], in [3] and in [4] was “inactive” each time.

As for `CCOC(N)=O`, the Potency result in test [1], in [2], in test [3], in test [4], in test [5] and in test [7] was “inactive” throughout. Further, the Potency entry in test [9] was “inactive”. Also, in test [6], the max activation is -2.09% (inactive). Further, in test [8], the result was inactive. The Potency in [10] is 60 µM (active) and inactive.

With `CCCCCCc1ccc(O)cc1O`, the Potency result in test [1], in test [3], in [4] and in test [7] was “inactive” in each case. For the same compound, the Potency in test [2] is 61.3 µM (active) and 61.1 µM (active) and 1.19 µM (active); in test [5] it was 68.8 µM (active) and inactive; in [9] it was 31.8 µM (active) and 31.7 µM (active) and 15.5 µM (active); in [10], 5.04 µM (active) and 5.64 µM (active) and 3.89 µM (active). Moreover, the max activation in test [6] was -2.3% (inactive). The result in test [8] was inactive.

As to `NC(CO)(CO)CO`, the Potency result in [1], in test [2], in test [3], in test [4], in test [5] and in test [7] was “inactive” throughout. The Potency entry in [9] and in test [10] was “inactive” in each case. In addition, the max activation in test [6] is -3.86% (inactive). For the same compound, the result in test [8] was inactive.

On to `CN(C)C(=S)SC(=S)N(C)C`, for which the Potency was 4.98 µM (active) and 770 nM (active) and 3.76 µM (active) in test [1]; 1.4 µM (active) and 433 nM (active) and 2.11 µM (active) in [2]; 30.6 µM (active) in test [4]; 1.98 µM (active) and inactive in [5]; 16.3 µM (active) and 20 µM (active) and 7.76 µM (active) in test [10]. Besides, the Potency result in test [3] and in test [7] was “inactive” each time. In test [6], the max activation was -4.94% (inactive). The outcome in [8] was inactive.

As to `O=c1[nH]cnc2c1ncn2[C@H]1CC[C@@H](CO)O1`, the Potency entry in [1], in test [2], in test [3], in test [4], in [5] and in test [7] was “inactive” each time. The Potency entry in [9] and in test [10] was “inactive” throughout. Moreover, in [6], the max activation is 0.0547% (inactive). For the same compound, in [8], the call was inactive.

In the case of `CCCCCCCCCCCC[N+](C)(C)Cc1ccccc1`, the Potency in test [1] is 67.3 µM (active) and 66.4 µM (active); in test [2] it was 42.4 µM (active) and 33.3 µM (active) and 26.6 µM (active); in test [4], 67.3 µM (active) and 74.5 µM (active) and inactive; in test [9], 984 nM (active) and 866 nM (active) and 219 nM (active); in test [10], 78.1 µM (active) and 34.5 µM (active) and 17.4 µM (active). Moreover, the Potency entry in test [3] and in [5] was “inactive” in each case.

In the case of `Cc1ccc(S(=O)(=O)O)cc1`, the Potency entry in test [1], in test [2], in test [3] and in test [4] was “inactive” in each case.

With `CCCCCCCCCCCCCCCC[N+](C)(C)Cc1ccccc1`, the Potency was 70.8 µM (active) and inactive in test [1]; 50.1 µM (active) and 39.3 µM (active) and 29.8 µM (active) in [2]; 62.2 µM (active) in test [4]; 923 nM (active) and 406 nM (active) and 389 nM (active) in test [9]; 32.7 µM (active) and 51.2 µM (active) and 27.5 µM (active) in test [10]. The Potency result in [3], in [5] and in test [7] was “inactive” each time. The max activation in [6] is -17.4% (inactive). Also, the result in test [8] was inactive.

For `CN(C)CCOC(C)(c1ccccc1)c1ccccn1` (stereo not given), the Potency entry in [1], in test [2], in test [3], in [4] and in test [5] was “inactive” each time. Further, the Potency in test [9] was 17.9 µM (active) and 20 µM (active) and 13.8 µM (active); in [10], 40 µM (active) and inactive.

Take `CC(=O)C(=O)O`: the Potency result in [1], in [2], in test [3], in test [4], in test [5] and in test [9] was “inactive” in each case. The Potency entry in [10] is “inactive”.

Values taken from PubChem BioAssay (Tox21).
